Data on 40 molecules can be found in ChEMBL document CHEMBL1157539, “Thousands of chemical starting points for antimalarial lead identification” (Nature, 2010).

Each structure is given as a SMILES string.

In this assay the test system is Plasmodium falciparum. Nature of the assay: GSK_TCMDC: Inhibition of Plasmodium falciparum 3D7 in whole red blood cells, using parasite LDH activity as an index of growth. Test compounds present at 2uM. The format is functional.
Broadly, the Inhibition is the drop in the measured response relative to a control, in per cent. Read a low Inhibition as a response near the control. In the case of `Cc1cc(NC(=O)c2ccc(S(=O)(=O)N(Cc3ccccc3)C(C)C)cc2)no1`, the Inhibition amounted to 87%.
To `CCCCCCn1c(Sc2ccc(C#N)c([N+](=O)[O-])c2)nnc1-c1ccc(Cl)cc1` belongs 93%.
The molecule `N=C1NC(c2ccccc2)(c2ccccc2)C(=O)N1CC=Cc1ccccc1.O=C(O)C(F)(F)F` displayed an Inhibition of 98%.
To `CCc1c[nH]c2c(N3CCCS3(=O)=O)cc(C(=O)N[C@@H](Cc3ccccc3)[C@H](O)CNC(C)(C)CCCC(C)C)cc12` belongs 96%.
To `O=C(NCCc1ccccc1)N(Cc1cccc(-c2ccc(CNC3CCCC3)cc2)c1)C1CCN(Cc2ccccc2)CC1.O=C(O)C(F)(F)F` belongs 98%; to `O=C(NCc1ccccc1)Nc1ccc(-c2cccc(-c3nc4cc(C(F)(F)F)ccc4[nH]3)c2)cc1`, 97%.
To `O=C(Nc1cccc(-c2cccc(-c3nc4cc(C(F)(F)F)ccc4[nH]3)c2)c1)c1cccnc1Cl` belongs 95%; to `CCCC(CNCc1cccc(SC(F)(F)F)c1)CNc1cc(=O)c2ccccc2[nH]1` (stereo not given), 100%.
Molecule `Cc1cnc(NCC2CCCCC2)nc1N[C@@H](CC(C)C)C(=O)Nc1ccccc1.O=C(O)C(F)(F)F` registered an Inhibition of 96%.
`COc1ccc(-c2ccc(NC(=O)c3ccc(C#N)cc3)cc2)cc1CN1CCC(O)CC1.O=C(O)C(F)(F)F` had an Inhibition of 94%.
To `Cc1cc(N)c2cc(NC(=O)/C=C/c3ccccc3Cl)ccc2n1` belongs 100%; to `CCN(CC)CCN(Cc1ccc(-c2ccc(C(F)(F)F)cc2)cc1)C(=O)Cn1c(CCc2c(F)cccc2F)nc(=O)c2ccccc21.O=C(O)C(O)C(O)C(=O)O`, 100%.
Next, `CC(C)(CNCc1cc(Cl)cc(Cl)c1)c1nc(-c2ccnc(N)n2)c(-c2ccc(Cl)c(O)c2)[nH]1.Cl`: 92%; `Cc1ccccc1C1CCN(C2CCC(NC(=O)c3cc4cc(C(C)C)ccc4[nH]3)CC2)CC1` (stereo not given): 99%; `CCc1c(C)nc2nc(Cc3cccc(F)c3)nn2c1N1CCN(c2ccccn2)CC1`: 100%.
Next, `COc1ccc(NC(=O)[C@H](CC(C)C)Nc2cc(C)nc(NCCc3cccs3)n2)cc1.O=C(O)C(F)(F)F`: 100%; `Cc1ccc(CN2CCN(Cc3cccc(NC(=O)c4cccs4)c3)CC2)cc1C.O=C(O)C(F)(F)F`: 96%; `CC(C)NC(=O)c1cccc(-c2cccc(OCCN3CCSCC3c3ccccc3)c2)c1` (stereo not given): 89%.
`O=C(c1ccc([N+](=O)[O-])o1)N1CCC(c2cn(Cc3cccc(F)c3)c3ccccc23)CC1` showed an Inhibition of 97%.
To `COc1cc(C(=O)N2CCC(CCN3CCC4(CC3)CN(S(C)(=O)=O)c3ccccc34)CC2Cc2ccc(Cl)c(Cl)c2)cc(OC)c1OC.Cl` (stereo not given) belongs 100%.
Next, `O=C(Nc1ccc(C(=O)N(Cc2ccc3c(c2)OCO3)C2CCCC2)cc1)c1cccs1`: 97%.
Next, `Cc1cccc2nc(-c3ccc(-c4cccc(CN5CCCCC5)c4)s3)[nH]c12.O=C(O)C(F)(F)F`: 100%; `Cc1cc(C(=O)Nc2ccc3c(c2)CCN3C2CCN(Cc3cccc(F)c3F)C2)no1` (stereo not given): 95%; `COc1ccc(NC(=O)NC2CCN(CCCOc3cc(C)nc4ccccc34)CC2)cc1OC`: 97%.
On to `O=C(NC1CCN(Cc2ccccc2)CC1)c1cc(-c2ccncc2)nc2ccc(Cl)cc12`, for which the Inhibition amounted to 97%.
Next, `CCc1cc(NC2CCN(C)CC2)nc(Nc2cccc(OC)c2)n1`: 93%.
To `Clc1ccccc1CCNCC1CCN(CC2CCCCC2)CC1.O=C(O)C(F)(F)F` belongs 97%; to `CC(C)(C)c1ccc(C(=O)Nc2cccc(Nc3c(C(=O)NCc4cccc(C(F)(F)F)c4)cnc4c(O)cccc34)c2)cc1.O=C(O)C(F)(F)F`, 83%.
Next, `O=C(NC1CCN(CCCOc2ccnc3cc(Cl)ccc23)C1)c1ccc(Br)cc1` (stereo not given): 86%; `CC(C)N(Cc1cnc2nc(N)nc(N)c2n1)c1ccc(Cl)c(Cl)c1`: 100%.
`O=C(Nc1cccc(CN2CCN(C(=O)c3cccc(F)c3)CC2)c1)c1cccs1.O=C(O)C(F)(F)F`: the Inhibition is 95%.
To `CN(C)C(CNC(=O)c1cc(-c2ccncc2)c(-c2ccc(NC(=O)Nc3ccccc3)cc2)o1)c1ccccc1.O=C(O)C(F)(F)F` (stereo not given) belongs 100%; to `N=C(N)NC(=O)Nc1cc(Cl)c(Cl)c(Br)c1`, 99%.
Next, `Cc1cc(O)c2c3c1C(=O)C=C1C3c3c(c(O)cc(O)c3C(=O)C1(C)C)C2=O` (stereo not given): 98%; `COc1ccc(-c2cc(C(=O)Nc3ccc(CCCN(C)Cc4ccc(OC)c(OC)c4)cc3)c3ccccc3n2)cc1`: 92%.
On to `COc1cc(C(=O)NCCCN2CCN(c3cc(Cl)ccc3OC)CC2)ccc1-c1nc2cc(Cl)c(Cl)cc2[nH]1`, for which the Inhibition amounted to 100%.
To `O=C(Nc1cccc(-c2cccc(-c3nc4cc(C(F)(F)F)ccc4[nH]3)c2)c1)c1cccnc1` belongs 100%; to `COc1ccc2nccc([C@@H](O)CN3CCC(NCc4nc5cc(F)ccc5o4)CC3)c2c1.O=C(O)C(=O)O`, 100%.
With `CCN1CCC(N(CCCCCCc2ccc(C(F)(F)F)cc2)C(=O)Cn2c(CCc3cccc(F)c3F)cc(=O)c3ccccc32)CC1.O=C(O)C(O)C(O)C(=O)O`, the Inhibition is reported as 88%.
To `O=C(Nc1ccccc1C(F)(F)F)Nc1nn(Cc2c(F)cccc2Cl)cc1Br` belongs 100%.
